From ChEMBL document CHEMBL1961873, “Compounds: GSK PKIS; Assays: Nanosyn kinase panel” (2012)
Values joined by “and” are separate entries in the source; they are usually repeats but may differ in a detail not shown here. Equal values may be shown once.

What was measured:
[1] = biological target: Ribosomal protein S6 kinase alpha-6 (Homo sapiens) (UniProt Q9UK32); settings: at 1 µM;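 further: each value is a mean inhibition of RSK4 from a GSK PKIS panel screen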
[2] = biological target: T1, Serine/threonine-protein kinase Sgk1 (Homo sapiens) (UniProt O00141); settings: at 0.1 µM
T1 sequence (whole entry): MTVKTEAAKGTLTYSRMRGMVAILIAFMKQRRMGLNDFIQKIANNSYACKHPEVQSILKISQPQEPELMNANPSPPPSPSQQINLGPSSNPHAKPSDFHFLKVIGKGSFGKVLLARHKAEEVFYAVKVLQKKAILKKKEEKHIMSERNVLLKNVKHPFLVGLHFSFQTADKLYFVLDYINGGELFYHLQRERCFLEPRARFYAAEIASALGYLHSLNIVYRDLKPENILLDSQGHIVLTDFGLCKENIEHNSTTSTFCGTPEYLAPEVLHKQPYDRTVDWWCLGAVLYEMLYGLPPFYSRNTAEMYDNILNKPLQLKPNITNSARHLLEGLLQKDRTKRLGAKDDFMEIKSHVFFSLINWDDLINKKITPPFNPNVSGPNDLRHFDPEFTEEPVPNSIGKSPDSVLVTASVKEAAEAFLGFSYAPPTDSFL

[3] = biological target: T1, Serine/threonine-protein kinase Sgk1 (Homo sapiens); settings: at 1 µM
[4] = biological target: T2, Serine/threonine-protein kinase Sgk2 (Homo sapiens) (UniProt Q9HBY8); settings: at 0.1 µM
T2 sequence (whole entry): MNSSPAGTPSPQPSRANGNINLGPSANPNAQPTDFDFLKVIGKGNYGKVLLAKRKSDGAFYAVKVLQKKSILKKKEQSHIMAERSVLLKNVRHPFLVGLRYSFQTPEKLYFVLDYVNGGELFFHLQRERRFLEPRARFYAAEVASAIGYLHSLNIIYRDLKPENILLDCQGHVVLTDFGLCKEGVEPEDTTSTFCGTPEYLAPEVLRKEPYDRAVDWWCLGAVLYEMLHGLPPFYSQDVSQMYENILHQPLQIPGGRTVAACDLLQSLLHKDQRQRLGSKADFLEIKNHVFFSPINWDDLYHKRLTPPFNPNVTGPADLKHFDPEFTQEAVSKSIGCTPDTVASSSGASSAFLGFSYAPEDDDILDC

[5] = biological target: T2, Serine/threonine-protein kinase Sgk2 (Homo sapiens); settings: at 1 µM
[6] = biological target: T3, Serine/threonine-protein kinase Sgk3 (Homo sapiens) (UniProt Q96BR1); settings: at 0.1 µM
T3 sequence (whole entry): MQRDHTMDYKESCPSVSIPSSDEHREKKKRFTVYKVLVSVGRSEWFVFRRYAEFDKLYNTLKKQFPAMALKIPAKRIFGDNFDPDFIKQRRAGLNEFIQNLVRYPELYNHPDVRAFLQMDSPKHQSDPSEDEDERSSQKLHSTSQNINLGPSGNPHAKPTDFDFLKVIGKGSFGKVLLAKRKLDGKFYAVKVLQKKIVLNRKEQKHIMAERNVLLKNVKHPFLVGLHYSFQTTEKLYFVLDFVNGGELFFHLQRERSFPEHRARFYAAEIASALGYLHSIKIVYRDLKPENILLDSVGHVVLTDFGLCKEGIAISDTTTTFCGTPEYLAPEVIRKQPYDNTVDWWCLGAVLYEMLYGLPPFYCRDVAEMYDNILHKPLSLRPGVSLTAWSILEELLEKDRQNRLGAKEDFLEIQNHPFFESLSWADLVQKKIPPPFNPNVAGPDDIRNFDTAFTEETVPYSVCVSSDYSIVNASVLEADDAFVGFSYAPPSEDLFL

[7] = biological target: T3, Serine/threonine-protein kinase Sgk3 (Homo sapiens); settings: at 1 µM
[8] = biological target: 5'-AMP-activated protein kinase catalytic subunit alpha-1 (Homo sapiens) (UniProt Q13131); settings: at 0.1 µM
Chain of 5'-AMP-activated protein kinase catalytic subunit alpha-1 (Homo sapiens) (Q13131 whole entry, looked up): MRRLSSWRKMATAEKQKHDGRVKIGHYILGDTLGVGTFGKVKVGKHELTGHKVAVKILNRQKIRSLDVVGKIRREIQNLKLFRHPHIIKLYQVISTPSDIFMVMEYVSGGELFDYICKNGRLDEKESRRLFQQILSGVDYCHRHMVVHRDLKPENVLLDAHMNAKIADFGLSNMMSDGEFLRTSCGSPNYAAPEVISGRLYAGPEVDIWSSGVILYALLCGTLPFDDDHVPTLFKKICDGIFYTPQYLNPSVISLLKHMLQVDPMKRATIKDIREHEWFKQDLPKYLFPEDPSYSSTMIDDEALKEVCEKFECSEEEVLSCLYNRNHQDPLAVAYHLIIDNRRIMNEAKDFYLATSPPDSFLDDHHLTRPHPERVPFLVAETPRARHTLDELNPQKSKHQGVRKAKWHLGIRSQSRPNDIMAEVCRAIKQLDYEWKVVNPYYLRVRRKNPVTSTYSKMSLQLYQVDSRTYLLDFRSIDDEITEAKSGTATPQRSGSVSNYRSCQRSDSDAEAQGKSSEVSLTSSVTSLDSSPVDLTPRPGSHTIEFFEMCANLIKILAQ

[9] = biological target: 5'-AMP-activated protein kinase catalytic subunit alpha-1 (Homo sapiens) (UniProt Q13131); settings: at 1 µM
[10] = biological target: 5'-AMP-activated protein kinase catalytic subunit alpha-2 (Homo sapiens) (UniProt P54646); settings: at 0.1 µM
Chain of 5'-AMP-activated protein kinase catalytic subunit alpha-2 (Homo sapiens) (P54646 whole entry, looked up): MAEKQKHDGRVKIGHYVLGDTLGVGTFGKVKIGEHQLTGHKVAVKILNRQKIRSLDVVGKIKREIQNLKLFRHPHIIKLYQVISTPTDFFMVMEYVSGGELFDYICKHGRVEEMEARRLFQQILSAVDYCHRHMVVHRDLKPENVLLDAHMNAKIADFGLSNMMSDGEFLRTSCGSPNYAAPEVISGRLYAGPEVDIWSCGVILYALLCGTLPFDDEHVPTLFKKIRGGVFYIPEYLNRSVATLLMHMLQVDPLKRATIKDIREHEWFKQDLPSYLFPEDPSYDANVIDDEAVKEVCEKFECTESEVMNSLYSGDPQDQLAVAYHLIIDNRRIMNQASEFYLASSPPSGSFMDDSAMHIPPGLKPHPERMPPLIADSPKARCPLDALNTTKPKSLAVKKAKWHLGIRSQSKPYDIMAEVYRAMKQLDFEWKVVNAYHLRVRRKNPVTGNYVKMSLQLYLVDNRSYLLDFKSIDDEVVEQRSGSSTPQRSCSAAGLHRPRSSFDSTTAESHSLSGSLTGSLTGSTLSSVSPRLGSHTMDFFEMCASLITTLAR

[11] = biological target: 5'-AMP-activated protein kinase catalytic subunit alpha-2 (Homo sapiens) (UniProt P54646); settings: at 1 µM
[12] = biological target: T4, NUAK family SNF1-like kinase 1 (Homo sapiens) (UniProt O60285); settings: at 0.1 µM
T4 sequence (whole entry): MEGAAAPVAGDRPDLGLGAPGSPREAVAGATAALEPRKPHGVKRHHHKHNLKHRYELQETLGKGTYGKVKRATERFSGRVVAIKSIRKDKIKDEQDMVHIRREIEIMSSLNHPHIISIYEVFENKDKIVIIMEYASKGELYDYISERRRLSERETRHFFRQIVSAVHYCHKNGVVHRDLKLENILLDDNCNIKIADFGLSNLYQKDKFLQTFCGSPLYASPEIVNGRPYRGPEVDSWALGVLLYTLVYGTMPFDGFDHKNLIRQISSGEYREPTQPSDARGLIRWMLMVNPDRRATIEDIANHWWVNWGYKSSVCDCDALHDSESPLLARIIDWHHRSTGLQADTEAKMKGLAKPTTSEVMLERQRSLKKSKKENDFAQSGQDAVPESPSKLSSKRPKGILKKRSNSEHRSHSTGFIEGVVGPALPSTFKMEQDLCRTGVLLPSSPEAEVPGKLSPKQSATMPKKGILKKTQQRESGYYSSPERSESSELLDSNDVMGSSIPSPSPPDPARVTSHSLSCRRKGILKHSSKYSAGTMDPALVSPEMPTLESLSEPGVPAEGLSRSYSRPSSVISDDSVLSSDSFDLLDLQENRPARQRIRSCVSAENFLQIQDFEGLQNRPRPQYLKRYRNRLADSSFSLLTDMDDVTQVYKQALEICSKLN

[13] = biological target: T4, NUAK family SNF1-like kinase 1 (Homo sapiens); settings: at 1 µM
[14] = biological target: T5, Serine/threonine-protein kinase BRSK1 (Homo sapiens) (UniProt Q8TDC3); settings: at 0.1 µM
T5 sequence (whole entry): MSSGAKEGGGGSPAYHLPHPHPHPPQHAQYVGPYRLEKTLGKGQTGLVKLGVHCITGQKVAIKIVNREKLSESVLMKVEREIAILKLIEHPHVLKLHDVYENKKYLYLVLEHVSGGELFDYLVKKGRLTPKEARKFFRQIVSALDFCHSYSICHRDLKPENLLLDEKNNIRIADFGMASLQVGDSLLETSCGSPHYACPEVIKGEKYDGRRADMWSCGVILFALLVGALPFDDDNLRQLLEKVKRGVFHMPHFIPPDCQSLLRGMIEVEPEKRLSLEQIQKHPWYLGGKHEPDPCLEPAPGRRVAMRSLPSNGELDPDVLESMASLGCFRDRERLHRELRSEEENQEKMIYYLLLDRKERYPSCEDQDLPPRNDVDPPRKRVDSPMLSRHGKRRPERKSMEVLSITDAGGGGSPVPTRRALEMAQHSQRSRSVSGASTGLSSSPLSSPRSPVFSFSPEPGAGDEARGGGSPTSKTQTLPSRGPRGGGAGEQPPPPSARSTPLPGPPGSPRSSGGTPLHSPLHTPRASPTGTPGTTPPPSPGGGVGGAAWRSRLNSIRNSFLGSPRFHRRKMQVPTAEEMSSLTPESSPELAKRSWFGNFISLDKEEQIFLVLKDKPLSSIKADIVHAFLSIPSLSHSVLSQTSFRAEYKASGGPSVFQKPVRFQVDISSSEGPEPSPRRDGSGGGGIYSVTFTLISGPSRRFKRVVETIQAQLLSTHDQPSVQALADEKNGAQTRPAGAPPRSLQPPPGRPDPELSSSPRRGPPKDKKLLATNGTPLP

[15] = biological target: T5, Serine/threonine-protein kinase BRSK1 (Homo sapiens); settings: at 1 µM
[16] = biological target: T6, Serine/threonine-protein kinase BRSK2 (Homo sapiens) (UniProt Q8IWQ3); settings: at 0.1 µM
T6 sequence (whole entry): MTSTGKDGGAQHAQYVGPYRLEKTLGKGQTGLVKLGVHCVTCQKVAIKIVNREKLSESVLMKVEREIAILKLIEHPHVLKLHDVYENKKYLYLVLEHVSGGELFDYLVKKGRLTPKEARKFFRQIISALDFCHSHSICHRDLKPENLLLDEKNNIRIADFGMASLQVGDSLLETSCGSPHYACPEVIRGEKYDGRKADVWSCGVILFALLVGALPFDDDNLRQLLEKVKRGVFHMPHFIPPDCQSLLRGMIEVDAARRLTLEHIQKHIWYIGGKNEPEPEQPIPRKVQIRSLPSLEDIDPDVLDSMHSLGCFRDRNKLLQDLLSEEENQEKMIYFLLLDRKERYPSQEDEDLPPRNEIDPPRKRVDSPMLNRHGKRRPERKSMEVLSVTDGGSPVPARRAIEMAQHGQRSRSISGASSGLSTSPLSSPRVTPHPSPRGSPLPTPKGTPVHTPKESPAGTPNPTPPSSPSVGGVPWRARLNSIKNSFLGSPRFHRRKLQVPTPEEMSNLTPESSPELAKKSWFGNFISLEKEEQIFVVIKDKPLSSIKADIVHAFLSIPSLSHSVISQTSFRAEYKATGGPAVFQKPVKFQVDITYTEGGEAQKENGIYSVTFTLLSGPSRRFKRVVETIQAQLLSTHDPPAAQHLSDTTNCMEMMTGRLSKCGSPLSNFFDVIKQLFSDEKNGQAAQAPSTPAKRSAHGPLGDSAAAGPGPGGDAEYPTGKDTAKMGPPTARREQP

[17] = biological target: T6, Serine/threonine-protein kinase BRSK2 (Homo sapiens); settings: at 1 µM
[18] = biological target: Calcium/calmodulin-dependent protein kinase type 1D (Homo sapiens) (UniProt Q8IU85); settings: at 0.1 µM
Chain of Calcium/calmodulin-dependent protein kinase type 1D (Homo sapiens) (Q8IU85 whole entry, looked up): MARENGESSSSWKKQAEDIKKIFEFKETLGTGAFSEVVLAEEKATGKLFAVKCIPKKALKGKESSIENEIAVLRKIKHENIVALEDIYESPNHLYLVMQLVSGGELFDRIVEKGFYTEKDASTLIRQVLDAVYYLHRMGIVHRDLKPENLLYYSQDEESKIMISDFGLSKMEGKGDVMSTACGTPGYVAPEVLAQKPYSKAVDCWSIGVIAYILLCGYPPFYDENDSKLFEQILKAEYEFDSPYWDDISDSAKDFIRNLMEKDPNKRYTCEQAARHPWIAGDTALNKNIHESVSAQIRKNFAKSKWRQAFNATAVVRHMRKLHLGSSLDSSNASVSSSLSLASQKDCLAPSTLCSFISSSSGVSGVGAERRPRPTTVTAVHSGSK

[19] = biological target: Calcium/calmodulin-dependent protein kinase type 1D (Homo sapiens) (UniProt Q8IU85); settings: at 1 µM
[20] = biological target: Calcium/calmodulin-dependent protein kinase type II subunit alpha (Homo sapiens) (UniProt Q9UQM7); settings: at 0.1 µM;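 further: reported values are averages (mean inhibition of CAMK2A)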
Chain of Calcium/calmodulin-dependent protein kinase type II subunit alpha (Homo sapiens) (Q9UQM7 whole entry): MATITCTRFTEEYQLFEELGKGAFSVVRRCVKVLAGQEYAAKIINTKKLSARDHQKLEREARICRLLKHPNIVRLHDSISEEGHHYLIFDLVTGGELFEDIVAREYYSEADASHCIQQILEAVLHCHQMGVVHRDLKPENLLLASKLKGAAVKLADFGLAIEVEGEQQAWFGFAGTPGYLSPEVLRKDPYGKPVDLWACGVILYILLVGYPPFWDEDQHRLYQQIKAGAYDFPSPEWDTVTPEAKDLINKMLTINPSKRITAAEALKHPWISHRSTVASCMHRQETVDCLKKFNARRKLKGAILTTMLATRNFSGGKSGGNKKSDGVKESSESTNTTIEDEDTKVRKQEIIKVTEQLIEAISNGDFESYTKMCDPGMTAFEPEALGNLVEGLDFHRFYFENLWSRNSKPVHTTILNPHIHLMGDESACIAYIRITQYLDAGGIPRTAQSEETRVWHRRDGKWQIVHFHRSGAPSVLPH

Chain of Ribosomal protein S6 kinase alpha-6 (Homo sapiens) (Q9UK32 whole entry): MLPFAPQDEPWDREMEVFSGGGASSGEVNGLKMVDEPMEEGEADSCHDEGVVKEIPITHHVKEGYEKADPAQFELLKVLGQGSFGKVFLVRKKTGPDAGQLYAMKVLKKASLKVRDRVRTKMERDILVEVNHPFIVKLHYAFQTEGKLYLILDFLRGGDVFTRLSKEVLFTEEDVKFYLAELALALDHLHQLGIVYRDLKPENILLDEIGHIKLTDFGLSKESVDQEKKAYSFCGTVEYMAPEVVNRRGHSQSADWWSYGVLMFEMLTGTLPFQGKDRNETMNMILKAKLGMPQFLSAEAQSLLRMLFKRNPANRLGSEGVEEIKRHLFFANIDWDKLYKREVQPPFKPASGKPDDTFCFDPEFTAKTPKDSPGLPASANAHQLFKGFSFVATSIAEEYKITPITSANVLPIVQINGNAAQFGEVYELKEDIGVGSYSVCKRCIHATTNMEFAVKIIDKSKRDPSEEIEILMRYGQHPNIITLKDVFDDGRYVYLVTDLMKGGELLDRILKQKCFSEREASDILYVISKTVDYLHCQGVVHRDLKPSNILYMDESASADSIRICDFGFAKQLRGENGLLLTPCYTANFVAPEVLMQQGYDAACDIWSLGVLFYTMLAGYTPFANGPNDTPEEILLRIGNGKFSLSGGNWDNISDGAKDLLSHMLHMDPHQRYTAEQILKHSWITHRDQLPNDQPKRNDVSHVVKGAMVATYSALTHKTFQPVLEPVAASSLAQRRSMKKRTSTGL

Compound	inhibition [1]	inhibition [2]	inhibition [3]	inhibition [4]	inhibition [5]	inhibition [6]	inhibition [7]	inhibition [8]	inhibition [9]	inhibition [10]	inhibition [11]	inhibition [12]	inhibition [13]	inhibition [14]	inhibition [15]	inhibition [16]	inhibition [17]	inhibition [18]	inhibition [19]	inhibition [20]
O=C(O[C@H]1CN[C@H](C#Cc2cc3ncnc(Nc4ccc(OCc5cccc(F)c5)c(Cl)c4)c3s2)C1)N1CCOCC1	1.82%	3.69%	4.68%	6.81%	6.86%	7.16%	6.57%	4.66%	4.92%	4.18%	2.14%	0.4%	0.97%	-0.35%	1.81%	2.06%	3.32%	-0.02%	-0.12%	2.9%
O=C1Nc2ccccc2/C1=C1\CCc2cc(O)ccc21	37.6%	6.47%	19.2%	2.24%	10.2%	2.61%	5.81%	5.27%	13.4%	5.22%	14.3%	16.2%	60.8%	3.95%	16.9%	5.82%	20.1%	1.02%	3.43%	3.85%
CN(C)CCNC(=O)Nc1ccc(N(C)c2ccnc(Nc3ccc(CS(C)(=O)=O)cc3)n2)cc1	3.59%	3.14%	3.11%	0.71%	-2.21%	3.61%	0.64%	2.62%	5.07%	2.24%	7.2%	14.5%	57.9%	2.43%	5.89%	2.14%	4.34%	0.53%	1.18%	4.92%
COc1ccc2ncn(-c3cc(O[C@H](C)c4ccccc4C(F)(F)F)c(C(N)=O)s3)c2c1	9.8%	0.33%	0.95%	-1.23%	0.53%	-0.12%	0.72%	-0.57%	3.14%	0.8%	2.72%	5.12%	43.5%	2.49%	25.8%	6.06%	36.5%	0.14%	1.96%	-1.63%
Nc1ncnc2occ(-c3ccc(NC(=O)Nc4cc(C(F)(F)F)ccc4F)cc3)c12	9.97% and 5.9%	1.7% and 0.49%	3.4% and 1.19%	-0.51% and 1.78%	2.34% and 2.65%	1.18% and 0.24%	1.67% and -1.01%	2.02% and -1.41%	1.94% and -0.8%	-0.22% and 3.36%	0.27% and -2.18%	5.01% and 0.14%	6.07% and 1.77%	1.75% and -1.05%	9.34% and -0.75%	2.02% and -1.66%	6.92% and 0.75%	1.85% and -1.45%	4.86% and 2.86%	2.82% and -3.6%
Cc1c2ccc(N(C)c3ccnc(Nc4cccc(S(N)(=O)=O)c4)n3)cc2nn1C	4.77%	3.85%	4.14%	2.67%	3.7%	4.44%	8.06%	3.77%	4.2%	3.67%	5.34%	10.9%	46.2%	3.47%	3.4%	1.95%	2.47%	0.58%	2.6%	3.49%
O=C(O[C@H]1CN[C@H](C#Cc2cc3ncnc(Nc4ccc5c(ccn5Cc5cc(F)ccc5F)c4)c3s2)C1)N1CCOCC1	2.42%	3.69%	3.13%	4.36%	0.96%	3.53%	3.51%	3.06%	1.13%	3.89%	3.87%	1.19%	1.94%	1.2%	0.38%	1.23%	0.73%	0.69%	2.19%	2.78%
